# From PubChem BioAssay (NCI)
# About 83,000 compounds went through this panel and 20% of them were active in at least one assay; those are over-represented in the sample as a whole.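 Note: values are percent growth. 100 is the growth of untreated cells, values between 100 and 0 indicate rising inhibition; between -100 and 0 indicates cell death.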 A number with no mark means an inactive call. Active and inactive are the calls of the source. The calls were made as follows: active = growth percent below 10; inactive = the rest.
# Tests used:
# Assay in all cases: NCI-60 one-dose screen, 48 h (100 = growth as untreated, 0 = no growth, -100 = all killed)
# Details in all cases: 10 µM unless noted
# HCT-15 colon = test system: HCT-15 colon
# HT29 colon = test system: HT29 colon
# SNB-75 CNS = test system: SNB-75 CNS
# SNB-19 CNS = test system: SNB-19 CNS
# U251 CNS = test system: U251 CNS
# PC-3 prostate = test system: PC-3 prostate
# SK-MEL-5 melanoma = test system: SK-MEL-5 melanoma
# UACC-62 melanoma = test system: UACC-62 melanoma
# LOX IMVI melanoma = test system: LOX IMVI melanoma
# SK-MEL-28 melanoma = test system: SK-MEL-28 melanoma
# SK-MEL-2 melanoma = test system: SK-MEL-2 melanoma
# EKVX NSCLC = test system: EKVX NSCLC
# SN12C renal = test system: SN12C renal
# UO-31 renal = test system: UO-31 renal
# TK-10 renal = test system: TK-10 renal
# ACHN renal = test system: ACHN renal
# CAKI-1 renal = test system: CAKI-1 renal
# A498 renal = test system: A498 renal
# CCRF-CEM leukemia = test system: CCRF-CEM leukemia
# MOLT-4 leukemia = test system: MOLT-4 leukemia
SMILES,growth (HCT-15 colon),growth (HT29 colon),growth (SNB-75 CNS),growth (SNB-19 CNS),growth (U251 CNS),growth (PC-3 prostate),growth (SK-MEL-5 melanoma),growth (UACC-62 melanoma),growth (LOX IMVI melanoma),growth (SK-MEL-28 melanoma),growth (SK-MEL-2 melanoma),growth (EKVX NSCLC),growth (SN12C renal),growth (UO-31 renal),growth (TK-10 renal),growth (ACHN renal),growth (CAKI-1 renal),growth (A498 renal),growth (CCRF-CEM leukemia),growth (MOLT-4 leukemia)
CC(CCc1ccccc1)NC(=O)c1n[nH]c(=O)c2ccccc12 (stereo not given),101%,105%,96.6%,115%,103%,95.7%,98.9%,93.9%,95.4%,118%,79.2%,105%,107%,47.5%,89.6%,97.8%,104%,98.4%,83.4%,83.4%
CC(C)CCC[C@@H](C)[C@H]1CC[C@H]2[C@@H]3CC[C@H]4C/C(=N/O)CC[C@]4(C)[C@H]3CC[C@]12C,111%,105%,96.9%,104%,96.6%,83.4%,98.3%,98.6%,96.6%,116%,101%,101%,103%,94.3%,105%,110%,96.7%,98.5%,100%,95.9%
Cc1ccc(-c2csc3nc(C)c(CCCl)c(=O)n23)cc1,98.5%,105%,74.7%,100%,106%,83.5%,89.7%,88.2%,89.1%,113%,94.5%,76.8%,101%,70.4%,113%,99%,88%,104%,104%,85.6%
CC(C)(C)c1cn2cccc(C(=O)N3CCN(CC(=O)Nc4ccc(Cl)cc4C(=O)c4ccccc4Cl)CC3)c2n1,47.5%,22.2%,78.4%,73.2%,43.4%,17.6%,12.5%,57.6%,63.5%,89.8%,65.4%,40.8%,72.6%,47%,69%,44.8%,67.5%,-0.735% (active),27.9%,16.4%
CS(=O)(=O)N(c1cc(-c2ccc3ncnc(Nc4cccc(Cl)c4)c3c2)cnc1Cl)S(C)(=O)=O,10.4%,11.7%,-3.18% (active),24.3%,20.8%,10.7%,-60.7% (active),-6.31% (active),2.19% (active),-6.78% (active),-20% (active),-3.18% (active),21.6%,2.2% (active),2.1% (active),11.7%,6.68% (active),-28% (active),20.2%,-10.5% (active)
C=C1C(=O)O[C@H]2[C@H]1CC/C(Cn1cc(-c3ccc(N)cc3)nn1)=C\CC[C@@]1(C)O[C@@H]21,-46.9% (active),-59.4% (active),25.6%,61.3%,34.1%,24.1%,35.3%,-37.4% (active),-63.6% (active),-17% (active),41.9%,-19.9% (active),-7.63% (active),-74.3% (active),17.9%,3.22% (active),16.7%,44.1%,-17.7% (active),5.77% (active)
O=C1Nc2cc(Cl)ccc2Oc2cc(Oc3ccccc3)ccc21,46.7%,17.4%,50.9%,72.7%,74.1%,75.2%,34.5%,59.6%,51.5%,71%,48%,72%,68%,53.4%,78%,83.7%,51%,67.1%,54.6%,45.9%
O=C(CSc1nc(-c2ccc(Cl)cc2)cn1-c1ccc(Cl)cc1)c1ccc(Br)cc1,85.2%,66.9%,44.4%,77.8%,37.5%,50.3%,94.9%,72.1%,73.4%,87.1%,87%,69.1%,62.6%,45.5%,93%,22.4%,78.7%,93.8%,92.8%,90.7%
Nc1nc(Cl)c2c(ncn2Cc2ccc(CCl)cc2)n1,84.9%,91%,100%,93.2%,81.4%,77.6%,70.3%,78.4%,69.7%,101%,98.6%,103%,93.4%,70.5%,78.9%,83.3%,102%,97.3%,1.58% (active),103%
C/C(=N\NC(=O)CC#N)c1cc2cc(Cl)ccc2o1,94.7%,97.2%,91%,77.9%,89.3%,92.4%,84.2%,91%,103%,110%,96.4%,33.6%,93.1%,108%,114%,96.1%,89.2%,111%,70.2%,87.4%
O=c1cc(C2NCCc3c2[nH]c2ccccc32)c2c(ccc3ccccc32)o1 (stereo not given),44.5%,56.2%,51.6%,88.3%,66.1%,56%,76.4%,48.7%,36.8%,92.7%,36.2%,75.3%,87.5%,26.2%,71.7%,31.7%,15.5%,46.3%,77.8%,75.1%
CC(C)(C)c1cc(-c2nc3ccc(N4CCN(CCO)CC4)cc3[nH]2)cc(C(C)(C)C)c1O,-14.4% (active),4.47% (active),67.2%,74%,16%,58.3%,74%,26.7%,-35.5% (active),61.2%,81.8%,92.9%,85.8%,72.4%,87.6%,89.2%,63.2%,86.1%,29.5%,32.9%
Cc1c(C2=NNC(c3ccc4c(c3)OCO4)C2)[n+]([O-])c2ccccc2[n+]1[O-] (stereo not given),103%,110%,88.9%,103%,110%,96%,97.9%,118%,96.1%,113%,81.4%,91.5%,108%,84.6%,183%,108%,107%,94.7%,97.7%,105%
CCOC(=O)c1cc(/C(=N\O)c2cc(OC)c(OC)c(OC)c2)n2c(C)cccc12,25.7%,9.58% (active),9.5% (active),42.5%,26.2%,31.4%,14.5%,27%,37.9%,58.4%,21.8%,36.6%,54.3%,54%,21.2%,37.3%,36%,-1.4% (active),22.5%,28.5%
COc1ncc(-c2ccc3ncnc(Nc4cccc(Cl)c4)c3c2)cc1NS(=O)(=O)C1CC1,27.6%,29.7%,-1.09% (active),49.7%,59.9%,24.4%,37.3%,25.1%,34.8%,39.4%,36.5%,12.3%,31.2%,22.5%,1.03% (active),23.9%,27.8%,15.7%,33.2%,-0.986% (active)
CCCCCCCN(CCCCCCC)C(=N)c1ccc(OC)c2ccccc12,-81.4% (active),-78.8% (active),-98.2% (active),-80.7% (active),-90.5% (active),-92.3% (active),-93.2% (active),-76.5% (active),-98.7% (active),-82.9% (active),-82.5% (active),-21.7% (active),-75.4% (active),-86.6% (active),-89.4% (active),-91.9% (active),-12.2% (active),-52.9% (active),-43.5% (active),-50.4% (active)
